Sampled rows, rich in hits. Any-hit rate of the full collection: about 21%.
Pf growth 48h – Primary qHTS for delayed death inhibitors of the malarial parasite plastid, 48 hour incubation; actives 5.9% (n = 310,000); P. falciparum luciferase growth in erythrocytes, 48 h; Potency, µM (series often up to 28.7 µM), for the others: at the top dose activity change, negative = inhibition, usual class: inhibitors; note: potency is the fitted concentration of half-maximal effect; % is set by controls: 0 for no effect and ±100 for the full control effect
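Luciferase-expressing P. falciparum in infected erythrocytes (2% hematocrit, 0.1% parasitemia final) in RPMI 1640/0.5% Albumax were exposed to compound for 48 hours at 37 C, 5% CO2; growth read as luminescence.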
Shiga inhibitor – A qHTS for Small Molecule Inhibitors of Shiga Toxin | Vero cells, Shiga toxin protein synthesis inhibition reporter | inhibition, % at 38.7 µM | actives 9.2% (n = 290,000) | AID 2315, 2010; in the data active = inhibition mostly above about 28%, no sharp cut-off; inactive = mostly below about 43%; note: 0% is about no effect
Pf growth 96h – Primary qHTS for delayed death inhibitors of the malarial parasite plastid, 96 hour incubation | actives 6.9% (n = 320,000) | P. falciparum luciferase reporter growth, 96 h | Potency, µM (titrated, usually from 28.7 µM), for inactives: at the highest dose activity change, negative = inhibition, actives largely listed as inhibitors | AID 504834, 2011; note: potency is the fitted concentration of half-maximal effect; % is set by controls: 0 for no effect and ±100 for the full control effect
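P. falciparum expressing integrated firefly luciferase, in erythrocytes at 2% hematocrit, 0.05% parasitemia, incubated with compounds 96 h at 37 C, 5% CO2. Growth inhibition read as loss of luminescence; two-generation exposure targets delayed-death apicoplast inhibitors.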
HCV inhibitor – qHTS Assay for Inhibitors of Hepatitis C Virus (HCV); AID 651820, 2012; Potency, µM (highest dose often 41.8 µM), for inactives: at the top dose activity change, negative = inhibition, actives largely listed as inhibitors; Huh7.5.1 HCVcc-Cre infection, luciferase reporter, 44 h; actives 3.4% (n = 340,000); note: potency is the fitted concentration of half-maximal effect; % is set by controls: 0 for no effect and ±100 for the full control effect
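Reporter virus HCVcc-Cre (~0.5 moi) infects cells exposed to compound; seeding density 1,000 cells/well with 4 h settling beforehand. Luminescence, 15 sec read, taken 44 h post-infection following a 15 min RT substrate incubation.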
HCMV inh – qHTS Assay for inhibitors of the human cytomegalovirus (HCMV) | actives 4.5% (n = 410,000) | HFF cells, HCMV-luciferase reporter, 72 h; active compounds read low | activity change, negative = inhibition, % at 57.5 µM; in the data active = activity change below about -60%; inconclusive = no clear call, values can overlap the other calls; inactive = above about -39%; note: % is set by controls: 0 for no effect and ±100 for the full control effect
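Steps: HFFs plated, 16 h 37C; compounds added; HCMV-luciferase added to MOI 1 PFU/cell; 72 h 37C; OneGlo reagent, 5 min room temperature; luminescence read, normalized to controls.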
Cycloheximide cs – Cycloheximide Counterscreen for Small Molecule Inhibitors of Shiga Toxin; cell reporter, cycloheximide protein synthesis inhibition counterscreen; actives 12% (n = 300,000); max response, %; AID 2314, 2010; in the data active = max response mostly above about 13%, no sharp cut-off; inactive = mostly below about 14%; note: read at 38.3 µM for the half of the compounds with a filed dose; 0% is about no effect
The depositor's hits bear a star; ? = inconclusive; . = no result shown; ! = not active in a repeat. Unless noted, calls come from the whole dose curve; as a rule, active = well fitted inhibition curve with a large enough effect; inconclusive = small, poorly fitted or top-dose-only effect, or another doubt; inactive = no such curve, though single readings can be large or run the other way.

SMILES | Pf growth 48h | Shiga inhibitor | Pf growth 96h | HCV inhibitor | HCMV inh | Cycloheximide cs
COc1ccc(CCC(=O)N/N=C\c2cccs2)cc1 | 9.3µM* | -3 | 56% | 13% | 34 | 21
COc1ccc(-c2noc(CCC(=O)Nc3ccc(C(F)(F)F)cc3)n2)cc1 | . | . | . | . | -18 | .
CC(C)c1ccc(NC(=O)N[C@H]2CC[C@@]34CCCN3C(=O)CCC[C@H]4[C@H]2C)cc1 | . | . | . | . | -13 | .
Cc1ccc(/C=N/N2C(=O)c3ccccc3NC2c2ccc(C)cc2)cc1 (stereo unspecified) | 117% | 96* | 67% | -6% | 54 | 82*
COc1ccc(NC(=O)C2CCC2)cc1S(=O)(=O)N1CCOCC1 | -16% | . | ? | -2% | 42 | .
CCCCOc1ccc(C(=O)NCc2cn3cccc(C)c3n2)cc1 | . | . | . | . | 8 | .
COC(=O)c1c(NC(=O)CSc2ncnc3ccccc23)sc(C)c1C | . | . | . | 18µM* | -26 | .
CCC(C)(C)C1CCC(NC(=O)c2ccc(S(=O)(=O)N3CCOCC3)cc2)CC1 (stereo unspecified) | 10µM* | . | 15µM* | ? | ? | .
CSc1nc(N)nc2c1ncn2CC(=O)N1CCN(Cc2c(C)cc(C)cc2C)CC1 | . | . | . | 1.4µM* | -30 | .
CCCCN(C(=O)CCSc1ccc(F)cc1)c1c(N)n(Cc2ccccc2)c(=O)[nH]c1=O | 12µM* | . | 12µM* | ? | -24 | .
O=c1[nH]c2ccccc2c2ccccc12 | 11% | -20 | 43% | 14µM* | 16 | -3
CC(Nc1nc(=S)nc(Nc2ccc(F)cc2)[nH]1)c1ccccc1 (stereo unspecified) | 12µM* | . | 10µM* | -23% | ? | -3
COc1ccc(OC)c(CNn2c(-c3cccc(C)c3)nc3ccccc3c2=O)c1 | . | 3 | 8.3µM* | ? | ? | -1
CCc1ccc2cc(F)cc(F)c2n1 | . | . | . | . | -1 | .
COc1cc(OC)cc(-c2c(-c3cccs3)c3cc(-c4ccc(C(N)=O)cc4)ccc3n2C)c1 | . | . | . | ? | 47 | .
COc1ccc(-c2noc(CCCC(=O)NC3CCCC3)n2)cc1 | ? | -4 | 1% | 13µM* | -80* | -1
CC(=O)Nc1ccc(SCC(=O)OCC(=O)NC(=O)NCc2ccco2)cc1 | -3% | 32 | 9.3µM* | 15% | 29 | 2
CCCc1ccc2oc(C(=O)NCc3nnc(C)o3)c(C)c2c1 | -3% | 97* | -1% | -2% | -35 | 45*
O=C1c2ccccc2C(=O)N1CC(O)Cn1nnc2ccccc21 (stereo unspecified) | -3% | -4 | 9.3µM* | 14% | -1 | -1
COc1ccc(O)c(C(=O)c2cnc3c(c2)c(C)nn3CCO)c1 | ? | -1 | ? | -6% | 18 | -3
CCCN(CCC)c1nn2c(=O)c(C(=O)NCc3cccc(OC)c3)cnc2s1 | . | . | . | . | 20 | .
COc1ccc(C(C(=O)NC2CCCCC2)N(Cc2ccco2)C(=O)c2ccccn2)c(OC)c1 (stereo unspecified) | -26% | -9 | 163% | 10% | 0 | -11

From PubChem
